Reference: PubChem BioAssay AID686964 (The Scripps Research Institute Molecular Screening Center, 2013)
The whole screen tested about 370,000 compounds, of which about 1,100 (0.3%) were called active. The sample as a whole holds a higher share of actives than the screen did. A number with no mark means an inactive call. Rule as the data show it: active = inhibition above about 13%; inactive = the rest.

The compounds below were run against Methyl-CpG-binding domain protein 2 (Homo sapiens) (UniProt Q9UBB5) (assay: MBD2-DBD methyl-oligonucleotide interaction blockers – biochemical, TR-FRET, DNA-binding domain, human, primary screen (AID 686964)). Settings: MBD2 binding to methylated oligonucleotide, at 4.4 µM, active compounds read high.
Chain of Methyl-CpG-binding domain protein 2 (Homo sapiens) (Q9UBB5 whole entry, looked up, the tested form may be a part): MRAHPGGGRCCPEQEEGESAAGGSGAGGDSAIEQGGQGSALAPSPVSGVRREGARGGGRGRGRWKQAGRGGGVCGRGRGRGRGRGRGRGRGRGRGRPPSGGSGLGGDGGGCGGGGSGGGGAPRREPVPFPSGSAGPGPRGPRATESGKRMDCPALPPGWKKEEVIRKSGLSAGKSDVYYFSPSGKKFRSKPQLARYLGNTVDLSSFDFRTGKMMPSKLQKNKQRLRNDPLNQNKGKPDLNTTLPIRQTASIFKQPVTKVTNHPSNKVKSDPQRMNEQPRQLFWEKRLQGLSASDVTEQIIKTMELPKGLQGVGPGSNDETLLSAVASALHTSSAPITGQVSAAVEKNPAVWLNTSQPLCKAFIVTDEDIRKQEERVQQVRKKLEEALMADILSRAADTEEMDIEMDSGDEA

| SMILES | inhibition |
| --- | --- |
| COc1ccc2c(CC(=O)NNC(=O)c3ccccc3F)coc2c1 | -1.98% |
| COc1ccc(-c2noc(CCCC(=O)NC3CCCC3)n2)cc1OC | -2.51% |
| COc1cccc2c1C(=O)c1c(O)c3c(c(O)c1C2=O)CC(O)(C(C)=NNC(=O)c1ccc(Cl)c(Cl)c1)CC3OC1CC(N)C(O)C(C)O1 (configuration not stated) | 111% (active) |
| O=C(c1ccncc1)N1CC[C@H]2[C@H](CCCN2Cc2ccc(F)cc2)C1 | -6.65% |
| Cc1ccc(-c2ccnc3nc(Sc4ncc(C(F)(F)F)cc4Cl)nn23)cc1 | 14.8% (active) |
| CSc1ccc(CNCCN2CCOCC2)cc1 | 2.47% |
| CCOC(=O)[C@]12CCCC=C1N(CCCOC)C(=O)[C@@H]2CC(=O)N1CCOCC1 | -0.28% |
| CN(C)CCNC(=O)c1ccc(Cl)c2cc3ccccc3nc12 | 51.2% (active) |
| COC(=O)c1ccc2nc(-c3ccccc3)c(Cc3ccc(OC)cc3C)n2c1 | 10.6% |
| COc1ccc(Cl)cc1NC(=O)COC(=O)c1ccc(Br)o1 | -1.28% |
| O=C(CSc1nc2ccccc2nc1N1CCCCC1)N1CCN(S(=O)(=O)c2cccc([N+](=O)[O-])c2)CC1 | -6.32% |
| O=C(CC1CCCCC1)Nc1c2c(nn1-c1ccc(F)cc1)CS(=O)(=O)C2 | 15.6% (active) |
| Cc1c(CC(=O)N2CCN(C(=O)C3COc4ccccc4O3)CC2)c(=O)oc2c(O)c(O)ccc12 (configuration not stated) | 13.6% (active) |
| COC(=O)[C@]12C[C@H](CC(=O)NCc3ccc(OC)c(OC)c3)C(=O)N(Cc3ccccc3)C1=C[C@H](C(C)C)O[C@@H]2C1CC1 | -2.93% |
| N#Cc1ccccc1OC[C@@H](O)CN1CCC(C(O)(c2ccccc2)c2ccccc2)CC1 | 0.72% |
| Cc1ccc(CNC(=O)CC(NC(=O)c2ccccc2)c2ccccc2)cc1 (configuration not stated) | -3.58% |
| CN(C)Cc1cn(-c2ccc(-c3noc4c3C(=O)N(CC(=O)N3CCOCC3)CC4)cc2)nn1 | -2.86% |
| CCC(=O)c1c(CC)c2n3c1=CC[C@H]3CC(Br)C=2 (some centres not stated) | 1.67% |
| O=C1CC[C@@]23CCCN2C(=O)CCC[C@H]3[C@H]1Cc1ccccc1 | 1.8% |
| CCOC(=O)c1ccc(-n2c(CCC(=O)O)ccc2-c2ccccc2)cc1 | 14.6% (active) |
| CCOc1ccc(Oc2c(Cl)cnn(-c3ccc(C)cc3)c2=O)cc1 | 3.14% |
| COc1ccccc1C(=O)NC1CCCCN(C(C)C)C1=O (configuration not stated) | 6.15% |
| O=C(NCCCc1ccccc1)[C@H](Cc1ccccc1)NC1(C(=O)NCCc2c[nH]c3ccccc23)CCC1 | -4.2% |
| C=C(C)C#CC(Cc1ccccc1)NCC1CC1 (configuration not stated) | -0.24% |
| CC(=O)Nc1cccc(C(=O)OCN2C(=O)c3ccccc3C2=O)c1 | 6.26% |
| CCOc1ccc(-n2c(SCC(=O)Nc3cc(C)c(NC(=O)c4ccccc4)cc3OC)nnc2-c2cccs2)cc1 | -6.74% |
| Cc1cc2c(nc1C)CCCN2C | -0.93% |
